IMPase Li inh: cell-permeable IMPase inhibitors with lithium potentiation; CHO-M1 cells, IP1 TR-FRET (IP-One), carbachol + lithium; Potency, µM (titrated, usually from 59.4 µM), actives largely listed as inhibitors; 0.35% of 210,000 active;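 also: IP1 builds up when IMPase is blocked and the TR-FRET signal falls; nearly all actives have a fitted effect of over 50% in size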
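CHO-M1, 2000 cells/well, 16–30 h culture; cpd + low Li+, 30 min 37C; lysis with d2-IP1/Eu-anti-IP1 Ab, 10 min RT; TR-FRET 665/620 ratio and 620 channel; AC50 via Hill.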
12-hLO inh: 12-hLO (ALOX12) enzyme inhibition; purified 12-hLO, xylenol orange hydroperoxide absorbance; 0.12% of 150,000 active; P18054; Potency, µM (titrated, usually from 57.1 µM), hits mostly inhibitors; AID 1452; also: nearly all actives have a fitted effect of over 55% in size
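Hydroperoxide formation by human 12-lipoxygenase from 40 uM arachidonic acid was followed colorimetrically via ferric-xylenol orange complex, using the 573/405 nm absorbance ratio. Enzyme concentration was 150 nM, with 30 min reaction at room temperature.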
IMPase cell inh: cell-permeable inhibitors of inositol monophosphatase (IMPase). P97697. CHO-M1 cells, IP1 accumulation, HTRF TR-FRET ratio. inhibition (IP1 accumulation), % at 46.1 µM. 120,000 tested, under 10 active. AID 901; active = well fitted curve in the direction sought with a large enough effect in the signal ratio, not every such curve was filed as active; inconclusive = small, poorly fitted or top-dose-only effect, or a change in a side signal; inactive = no such curve, though single readings can be large or run the other way; the % refers to the signal ratio;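 also: cells stimulated with carbachol in lithium chloride buffer; higher means more IMPase inhibition seen as more IP1 and lower FRET ratio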
Target sequence (P97697 whole entry, looked up): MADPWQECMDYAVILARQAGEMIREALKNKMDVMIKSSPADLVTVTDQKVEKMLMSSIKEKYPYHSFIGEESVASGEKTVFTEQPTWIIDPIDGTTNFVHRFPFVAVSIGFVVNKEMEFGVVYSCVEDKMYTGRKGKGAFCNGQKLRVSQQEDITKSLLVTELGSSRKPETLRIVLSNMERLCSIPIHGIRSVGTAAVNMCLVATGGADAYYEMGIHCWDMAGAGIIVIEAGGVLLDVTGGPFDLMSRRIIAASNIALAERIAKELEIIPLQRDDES
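In this qHTS, compounds (final up to 46 uM) act on CHO-M1 cells that are then activated through the M1 receptor with carbachol, in pH 7.4 buffer containing 50 mM LiCl, for 30 min. IP1 accumulation is quantified by the IP-One immunoassay.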
HPGD inh: inhibitors of human 15-hydroxyprostaglandin dehydrogenase (HPGD); P15428; purified HPGD, NADH fluorescence kinetic, PGE2 substrate; Potency, µM, usual class: inhibitors; 4.3% of 150,000 active; AID 894; active = well fitted inhibition curve with a large enough effect, not every such curve was filed as active; inconclusive = small, poorly fitted or top-dose-only effect, or another doubt; inactive = no such curve, though single readings can be large or run the other way
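NADH formation kinetics: reaction with 30 uM PGE2 and 1 mM NAD+ (final), 20 nM enzyme, Tris-HCl pH 8 with Tween 20, after 15 min compound preincubation at room temperature. Fluorescence change, last versus first of five reads.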
NPSR antag: neuropeptide S receptor (human) antagonism, cAMP. Potency, µM (top dose mostly 38.3 µM), most hits filed as inhibitors. Q6W5P4. AID 1461. 1% of 220,000 active. CHO-NPSR cells, cAMP TR-FRET, antagonist mode; also: nearly all actives have a fitted effect of over 50% in size
Target sequence (Q6W5P4 whole entry, looked up): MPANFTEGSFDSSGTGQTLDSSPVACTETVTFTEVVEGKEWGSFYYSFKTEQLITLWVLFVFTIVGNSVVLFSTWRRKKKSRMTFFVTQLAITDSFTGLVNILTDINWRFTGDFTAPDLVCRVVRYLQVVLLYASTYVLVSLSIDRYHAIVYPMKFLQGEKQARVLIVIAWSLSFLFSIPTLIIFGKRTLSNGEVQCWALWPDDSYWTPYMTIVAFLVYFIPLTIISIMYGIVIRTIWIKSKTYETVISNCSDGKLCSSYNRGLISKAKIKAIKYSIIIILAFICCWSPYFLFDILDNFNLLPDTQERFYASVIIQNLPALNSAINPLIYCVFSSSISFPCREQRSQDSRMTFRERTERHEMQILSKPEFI
ALDH1A1 block: blocks purified human ALDH1A1 activity; Purified ALDH1A1, NADH fluorescence, propionaldehyde substrate; 7.3% of 220,000 active; Potency, µM (titrated, usually from 75.3 µM), actives largely listed as inhibitors; P00352; active = well fitted inhibition curve with a large enough effect, not every such curve was filed as active; inconclusive = small, poorly fitted or top-dose-only effect, or another doubt; inactive = no such curve, though single readings can be large or run the other way
Hits are given with their value; - = inactive; ? = inconclusive; . = not tested or not shown; ! = not active in a repeat; [ ] = another dose, or the depositor's remark. Hits are enriched below; roughly 8.9% of the tested compounds scored in any of these assays. Unless noted, calls follow the shape of the dose curve; as a rule, active = well fitted curve in the direction sought with a large enough effect; inconclusive = small, poorly fitted or top-dose-only effect, or another doubt; inactive = no such curve, though single readings can be large; an effect the other way counts as inactive or inconclusive.

SMILES | IMPase Li inh | 12-hLO inh | IMPase cell inh | HPGD inh | NPSR antag | ALDH1A1 block
COc1ccc(C)cc1NC(=O)CN(c1ccccc1)S(=O)(=O)N(C)C | . | . | - | . | . | .
CCOC(=O)c1sc(NC(=O)c2ccc(C)o2)nc1C | - | - | - | 20µM | - | -
CCn1c(SCC(=O)N2CCN(c3ccccc3)CC2)nnc1-c1ccncc1 | - | - | - | 20µM | - | 25µM
COc1ccccc1C1CCN(c2ccc([N+](=O)[O-])c(OC)c2)CC1 | . | . | . | . | - | -
CC(C)Cn1c(SCc2nnc(-c3cccs3)o2)nc(O)cc1=O | - | - | - | 15.8µM | - | -
Cc1ccccc1NC(=O)C1c2cccc[n+]2CC(=O)N1c1c(C)cccc1C (stereo unspecified) | - | - | - | - | - | 11µM
COc1ccc(NC(=O)C2(c3ccc(NC(=O)c4ccc(C)cc4)cc3)CCCC2)cc1 | - | - | - | ? | - | -
C=CCC(C(=O)OC)(C(=O)OC)c1ccc(C(F)(F)F)cc1[N+](=O)[O-] | - | . | . | . | - | -
COc1ccc(C(=O)Nc2ccc(C3(C#N)CCCC3)cc2)cc1 | - | . | . | . | - | 1.26µM
CN(C)c1ccc(/C=C/C(=O)c2cccc(Br)c2)cc1 | - | - | - | - | - | 7.1µM
Cc1ccc(S(=O)(=O)N(C)Cc2ccc(-c3nnc4n3CCC4)cc2)cc1 | - | - | - | 4.47µM | -[7.67 µM] | -
CCOC(=O)/C(C#N)=C/c1c(N2CCN(Cc3ccc4c(c3)OCO4)CC2)nc2c(C)cccn2c1=O | . | . | . | . | ? | 0.71µM
COc1cc2c(cc1OC)-c1cc3ccc4c(c3c[n+]1CC2)OCO4 | - | - | . | ? | 12.6µM | ?
COc1c2occc2c(OC)c2c(=O)cc(C)oc12 | - | - | - | 28µM! | - | -
O=C(NC1CCCCCC1)C1CCN(S(=O)(=O)c2cccc3cccnc23)CC1 | - | - | - | - | - | ?
COC(=O)c1cccc(-n2c(CCC(=O)O)ccc2-c2cccs2)c1 | . | . | . | . | - | 3.98µM
Cc1nc2ccccc2n1CC(O)COC1CCCCC1 (stereo unspecified) | - | - | - | - | - | ?
O=C(Nc1ccc(N2CCCC2)cc1)c1cccc(-c2cc3ccccc3oc2=O)c1 | - | - | - | 8.9µM | - | 2.2µM
Cc1cc2oc(=O)cc(CN3CCCc4ccccc43)c2cc1C | ? | - | - | - | ? | 25.1µM
COc1ccc(CCNC(=O)Cn2cnc3sc(C)c(-c4ccc(F)cc4)c3c2=O)cc1OC | - | . | . | . | - | -
O=S(=O)(Cc1ccccc1)NCC1CCCN(Cc2cccc3nonc23)C1 (stereo unspecified) | - | . | . | . | - | 10µM
NC(=O)SCC(=O)Nc1ccc(Cl)cc1 | - | - | - | 4.5µM | - | ?
Cc1cc(C)n(-c2nc3c(c(=O)[nH]c(=O)n3C)n2Cc2cccc(Br)c2)n1 | - | - | - | 16µM | - | -
O=C(CSc1ccccc1)NCc1ccc(F)cc1 | - | . | . | . | - | ?
CCCCCc1c(C)nc(Nc2nc(C)c3cc(OC)ccc3n2)[nH]c1=O | - | - | - | - | - | -
SMILES | IMPase Li inh | 12-hLO inh | IMPase cell inh | HPGD inh | NPSR antag | ALDH1A1 block
CC(=O)CC(C)(C)S(=O)(=O)c1ccc(Oc2ccc(S(=O)(=O)C(C)(C)CC(C)=O)cc2)cc1 | - | - | ? | - | - | 8.9µM
CCCCS(=O)CC(COC)OC(=O)c1ccccc1 (stereo unspecified) | - | . | . | . | - | -
OC(CNCC(c1ccco1)N1CCCCC1)c1ccccc1 (stereo unspecified) | - | - | - | - | - | 18µM
O=C(CC(C(=O)O)C1CCCO1)NCc1ccccc1 (stereo unspecified) | - | - | - | - | - | -
O=C(NNC(=S)Nc1ccc(OC(F)F)cc1)c1cc2c(s1)CCCC2 | - | - | - | - | - | 8.91µM
O=[N+]([O-])c1ccc(Nc2nc3ccccc3s2)cc1 | - | -[11.4 µM] | . | - | . | 1.4µM
COC(=O)c1c(C)oc2ccc(N(C(=O)c3ccncc3)S(=O)(=O)c3ccc(C)cc3)cc12 | - | - | - | - | - | -
Cc1cc(C)[n+](-c2ccc(C(C)C)cc2)c2[nH]c(=O)[nH]c(=O)c12 | - | - | . | ? | - | ?
Cc1cc(C)cc(NS(=O)(=O)c2cnc(Cl)c(Cl)c2)c1 | - | - | - | - | ? | 3.5µM
COC(=O)c1ccc(C2C(C#N)=C(N)Oc3cc(C)n(C)c(=O)c32)cc1 (stereo unspecified) | - | - | - | - | - | 25µM
Cc1cccc(NC(=O)C2C(c3ccccc3)C2(Cl)Cl)c1 (stereo unspecified) | - | . | . | . | - | 25µM
COc1ccc(N2CCN(Cc3cc(=O)oc4cc(-c5ccccc5)c(O)cc34)CC2)cc1 | - | - | - | - | - | -
Cc1ccccc1-n1c(SCC(=O)N2CCN(c3ccccc3)CC2)nnc1-c1ccncc1 | - | - | - | - | - | ?
Cc1ccc(-c2nnc(Nc3ccc(O)cc3)c3ccccc23)cc1S(=O)(=O)NCc1nc2ccccc2[nH]1 | . | . | - | . | . | .
COc1ccc(Cl)cc1NS(=O)(=O)c1c(C)nc2scc(C)n2c1=O | . | . | - | . | . | .
Cc1ccc2c(c1)C(=O)CC(O)(C(F)F)O2 (stereo unspecified) | . | . | . | . | - | .
COc1ccccc1O | - | - | . | - | . | -
COc1cccc(NC(=O)CSc2ncnc3c2oc2ccccc23)c1 | 11µM | - | ? | - | ? | -
O=C(N/C(=C\c1cccc([N+](=O)[O-])c1)C(=O)N1CCCCC1)c1cccs1 | - | - | - | - | ? | 20µM
COC(=O)c1cc2c(C)cc3ccc(C)cn3c-2c1C(=O)OC | 10µM | - | - | - | - | 25µM
Nc1ccc(S(=O)(=O)NNC(=O)C(=O)NNc2ccccc2)cc1 | - | - | . | - | - | -
O=C(NNC(=S)Nc1cccc(C(F)(F)F)c1)c1cccc(Cl)c1 | - | - | . | - | - | 22.4µM
COc1ccc(NC(=O)N2CCCCCC2)c(OC)c1 | - | . | . | . | - | -
CC(=O)N(Cc1cccnc1)c1cccc(-c2nc3ccccc3s2)c1 | - | . | . | . | - | -
COc1cc(CNc2nc(C)c([N+](=O)[O-])c(C)c2C#N)cc(OC)c1 | - | - | ? | - | - | 3.98µM
